Screening results deposited in PubChem BioAssay by National Center for Advancing Translational Sciences (NCATS).
This is a sample that favours compounds with a hit; in the whole collection about 4.2% have one here.
PLK1 PBD inh – qHTS for Inhibitors of PLK1-PDB (polo-like kinase 1 - polo-box domain): Primary Screen | 2.8% of 360,000 active | Plk1 PBD binding of FITC phosphopeptide, fluorescence polarization | Serine/threonine-protein kinase PLK1 (Homo sapiens), P53350 | AID 720504, 2013 | Potency, µM, without a hit: max response, negative = inhibition, most hits filed as inhibitors; note: series mostly up to about 57 µM; nearly all actives have a fitted effect of over 65% in size
12-LOX inh – Primary qHTS assay for inhibitors of human arachidonate 12S-lipoxygenase (ALOX12): Round 2 | 1.1% of 580,000 active | purified 12hLO, xylenol orange hydroperoxide absorbance | Polyunsaturated fatty acid lipoxygenase ALOX12 (Homo sapiens), P18054 | Potency, µM (highest dose often 108 µM), for the others: top-dose activity change, negative = inhibition, hits mostly inhibitors
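Purified human 12hLO at 150 nM in 25 mM Hepes, 0.01% Triton X-100, pH 7.0, preincubated 15 min at room temperature with compound. Reaction started with 40 uM arachidonic acid, 30 min at room temperature. Hydroperoxide measured by Fe-xylenol orange, 573/405 nm absorbance ratio.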
Sfp inh – qHTS Assay for Inhibitors of Bacillus subtilis Sfp phosphopantetheinyl transferase (PPTase). Biochemical Sfp PPTase activity, qHTS. 3.5% of 310,000 active. 4'-phosphopantetheinyl transferase ffp (Bacillus subtilis), Q9F4F7. Potency, µM, without a hit: largest response in the series, negative = inhibition, most hits filed as inhibitors;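 note: the enzyme is Sfp with the accession as filed and its product quenches rhodamine fluorescence; 0% = enzyme reaction without inhibitor and -100% = no enzyme wells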
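Fluorescence-quenching assay with 15 nM Sfp, 5 uM rhodamine-CoA and 12.5 uM BHQ-2-labelled ybbR peptide in pH 7.6 Hepes/MgCl2 buffer. Enzyme was pre-incubated with compound for 15 min at room temperature. Rate was taken from the 30-min fluorescence change (525/598 nm).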
VDR inhibitor – Inhibitors of the vitamin D receptor (VDR): qHTS. VDR-SRC2-3 peptide fluorescence polarization, 2 h. Potency, µM, without a hit: max response, negative = inhibition, hits mostly inhibitors. 0.93% of 400,000 active. AID 504847, 2011
Target sequence (P11473 whole entry, looked up): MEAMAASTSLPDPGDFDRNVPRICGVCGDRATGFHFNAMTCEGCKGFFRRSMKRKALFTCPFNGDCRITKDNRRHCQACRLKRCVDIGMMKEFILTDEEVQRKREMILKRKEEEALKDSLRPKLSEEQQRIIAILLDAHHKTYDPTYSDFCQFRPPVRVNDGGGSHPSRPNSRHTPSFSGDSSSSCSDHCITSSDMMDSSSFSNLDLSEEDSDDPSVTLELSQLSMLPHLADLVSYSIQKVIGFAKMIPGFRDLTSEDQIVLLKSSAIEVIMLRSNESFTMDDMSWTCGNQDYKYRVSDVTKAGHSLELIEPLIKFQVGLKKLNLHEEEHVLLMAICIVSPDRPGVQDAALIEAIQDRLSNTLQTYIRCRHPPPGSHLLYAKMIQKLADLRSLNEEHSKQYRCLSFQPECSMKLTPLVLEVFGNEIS
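After 23 nl compound addition and a short centrifugation, plates sat for 2 hours at ambient temperature; polarization of fluorescence then indicated loss of VDR binding to peptide SRC2-3.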
Active calls of the source: *; ! = not confirmed by another sample; [ ] = dose if it differs, or a comment. Calls come from the whole dose curve; as a rule, active = well fitted curve in the direction sought with a large enough effect; inconclusive = small, poorly fitted or top-dose-only effect, or another doubt; inactive = no such curve, though single readings can be large; an effect the other way counts as inactive or inconclusive. Unless noted, % is set by controls: 0 for no effect and ±100 for the full control effect; potency is the fitted concentration of half-maximal effect.

What do the screens show for `CC1(O)CCC2C3CCC4=CC(=O)CCC4=C3C=CC21C` (configuration not stated)?
PLK1 PBD inh: -1%; 12-LOX inh: -11%; VDR inhibitor: -11%

How did N#C/C(=C/c1ccc(O)c(O)c1)C(N)=S do in these assays?
VDR inhibitor: 40µM*

How did CN1[C@@H](C[C@@H](O)c2ccccc2)CCC[C@@H]1C[C@H](O)c1ccccc1 do in these assays?
Sfp inh: 1%; VDR inhibitor: 0%

Results for Oc1c(Br)c(Br)c(Br)c(Br)c1Br ?
PLK1 PBD inh: 27µM*; VDR inhibitor: inconclusive

How did CSc1ccc(CN2CCN(C(=O)COc3cccc(C)c3)CC2)cc1 do in these assays?
PLK1 PBD inh: -9%; 12-LOX inh: inconclusive; Sfp inh: 71µM*; VDR inhibitor: 13%

What do the screens show for `CN(C)CCN=Cc1c(O)n(Cc2ccco2)c(=O)[nH]c1=O`?
PLK1 PBD inh: -3%; 12-LOX inh: -1%; Sfp inh: -10%; VDR inhibitor: 0%

Results for Cc1cc(/C=C2/C(=O)NC(=O)N(c3ccccc3)C2=O)c(C)n1-c1ccc(F)cc1 ?
PLK1 PBD inh: inconclusive; 12-LOX inh: -7%; VDR inhibitor: -26%

How did O=C1C(Cc2cnc[nH]2)NC(=S)N1c1ccccc1 (configuration not stated) do in these assays?
PLK1 PBD inh: -9%; 12-LOX inh: inconclusive; Sfp inh: 50µM*; VDR inhibitor: 12%

How did O=c1[nH]c(=O)n(Cc2ccco2)c(O)c1C=NCc1cccs1 do in these assays?
PLK1 PBD inh: -9%; 12-LOX inh: -19%; Sfp inh: 50µM*; VDR inhibitor: -12%

How did Cc1cccc(-n2c(O)c(/C=N/Nc3nc4c(c(=O)n(C)c(=O)n4C)n3C)c(=O)[nH]c2=S)c1 do in these assays?
PLK1 PBD inh: inconclusive; 12-LOX inh: 32µM*; Sfp inh: 56µM*; VDR inhibitor: -1%

What do the screens show for `Nc1nnc(Sc2ncccc2[N+](=O)[O-])s1`?
PLK1 PBD inh: 9.5µM*; 12-LOX inh: -10%; Sfp inh: -2%; VDR inhibitor: -23%

How did COc1cc(N2CCOCC2)ccc1C=C1C(=O)NC(=O)NC1=O do in these assays?
PLK1 PBD inh: -9%; 12-LOX inh: -20%; Sfp inh: 56µM*; VDR inhibitor: -13%

What do the screens show for `COc1ccccc1-c1cc([C@H]2CN3CC[C@H]2C[C@@H]3CNC(=O)Nc2cccc(C#N)c2)n(C)n1`?
12-LOX inh: 11%

What do the screens show for `O=C1NC(=S)NC(=O)C1C1CCCCC1`?
PLK1 PBD inh: -26%; 12-LOX inh: -26%; Sfp inh: 79µM*; VDR inhibitor: inconclusive

What do the screens show for `CN1CCCC2(CCN(C(=O)c3ccncc3)CC2)C1`?
12-LOX inh: -10%[57.4 µM]; Sfp inh: 31%; VDR inhibitor: 6%

Results for CCn1c(O)c(C=NCc2cccs2)c(=O)[nH]c1=O ?
PLK1 PBD inh: 15µM*; 12-LOX inh: -8%; Sfp inh: 24%; VDR inhibitor: inconclusive

Results for CCCCc1ccc(O)cc1 ?
12-LOX inh: 0%[176 µM]

How did O=S1(=O)N(Cc2ccc(F)cc2)CCCN1Cc1ccccc1Cl do in these assays?
PLK1 PBD inh: -5%; 12-LOX inh: -21%; Sfp inh: -10%; VDR inhibitor: 8%

What do the screens show for `NP(N)(=O)NC(=O)c1ccc(F)cc1`?
12-LOX inh: inconclusive; Sfp inh: 7%; VDR inhibitor: -1%

How did O=c1c2ccccc2nc(CNCC2CCCO2)n1-c1ccc(F)cc1 (configuration not stated) do in these assays?
PLK1 PBD inh: 7%; 12-LOX inh: inactive; Sfp inh: 14%; VDR inhibitor: 12%

How did Cc1ccc(/C=C2/C(=O)NC(=O)N(CC3CCCO3)C2=O)s1 (configuration not stated) do in these assays?
PLK1 PBD inh: 6µM*; 12-LOX inh: inconclusive; Sfp inh: inconclusive; VDR inhibitor: inconclusive

What do the screens show for `CCCCC/C=C\C/C=C\C/C=C\C/C=C\CCCC(=O)N(Cc1ccc(O)c(Cl)c1)Cc1ccc(O)c(Cl)c1`?
Sfp inh: -5%; VDR inhibitor: 14µM*

How did CC(C)(C)N1C(=O)NC(=O)/C(=C\c2ccc3c(c2)CCN3CCCCl)C1=O do in these assays?
PLK1 PBD inh: inconclusive; 12-LOX inh: 186%; Sfp inh: inconclusive; VDR inhibitor: 4%

Results for CCCCCCCCn1sccc1=O ?
PLK1 PBD inh: 4.7µM*; 12-LOX inh: 45µM*; VDR inhibitor: 3.5µM*

Results for CCCCCCCCCOc1ccc2[nH]cc(CCN)c2c1 ?
12-LOX inh: inconclusive; Sfp inh: 50µM*; VDR inhibitor: 120%

Results for c1ccc(N2CC[C@@]3(CCCNC3)C2)cc1 ?
12-LOX inh: inconclusive; Sfp inh: inconclusive; VDR inhibitor: 50µM*

What do the screens show for `Cc1ccc(OCC(=O)N2CCN(Cc3ccc(F)cc3)CC2)cc1`?
12-LOX inh: inconclusive; VDR inhibitor: 7%

What do the screens show for `O=C1CC=C2C3CC4N(CCC45c4ccccc4N1C25)CC3=CCO` (configuration not stated)?
PLK1 PBD inh: 2%; 12-LOX inh: inconclusive; VDR inhibitor: 3%

How did NC(=O)CSP(=O)(c1ccccc1)c1ccccc1 do in these assays?
PLK1 PBD inh: inconclusive; 12-LOX inh: -12%; Sfp inh: 16µM*; VDR inhibitor: -11%

What do the screens show for `CSc1ccc(C(=O)C2CCCN(Cc3cccnc3)C2)cc1` (configuration not stated)?
PLK1 PBD inh: -20%; 12-LOX inh: 2%; Sfp inh: 15%; VDR inhibitor: -6%

How did CCOC(=O)[C@]12Cc3cc(OC)ccc3[C@H]1N(CC(=O)OC)C(=O)c1ccccc12 do in these assays?
PLK1 PBD inh: -2%; 12-LOX inh: inconclusive

How did CCCCCN1C(=O)c2cc(OC)ccc2[C@@]2(C(=O)OCC)Cc3cc(OC)ccc3[C@@H]12 do in these assays?
PLK1 PBD inh: 4.7µM*; 12-LOX inh: inconclusive

How did Nc1cncc(C(=O)O)c1 do in these assays?
PLK1 PBD inh: -16%; 12-LOX inh: -1%; Sfp inh: 79µM*!; VDR inhibitor: -5%
